This is part of a sample that, as a whole, favours compounds with a hit. Of some 79,000 tested, about 15% had one in any assay. Values without a mark were called inactive. No stated cut-off is given here; in the data, active means growth inhibition above about 70%; inactive means the rest.
Assay: NCI Yeast Anticancer Drug Screen. Data for the cln2 rad14 strain (AID 165);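 further: 0% = growth equal to vehicle treated cultures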
Details: S. cerevisiae cln2 rad14 strain, at 50.0 µM, active compounds read high
Protocol: Growth inhibition of yeast strains with defined genetic alterations is measured as a screen for potential anti-cancer activity. Selected strains with alterations in DNA damage repair or cell cycle control were exposed to compounds and growth inhibition was measured relative to vehicle treated controls. The strain used in this assay is cln2 rad14

Structure (SMILES)	growth inhibition
COC(C)(C)C/C=C/C(C)=C/C=C/C(C)=C\C=C\C(C)=C\C=C\C=C(C)\C=C\C=C(C)\C=C\C=C(C)\C=C\CC(C)(C)OC	2.25%
NC(=O)OCc1c(-c2ccccc2)nn(-c2ccccc2)c1COC(N)=O	-19.6%
CCCC(CO)OC(=O)Nc1ccc(-c2ccccc2)cc1 (stereo not given)	-56%
CCCCCCCCC(=O)c1c(OC)oc(C=O)cc1=O	26.2%
NCCN.O=C([O-])CN1CCOCC1.[OH-].[Pt+4]	-17.9%
Oc1cccc2c1N1CCN2CC1	4.85%
O=C(/C=C(\Cl)c1ccc2c(c1)OCO2)OC/C=C\c1ccc2c(c1)OCO2	20.3%
COC(=O)CC1(C(=O)OC)Nc2ccc(Cl)cc2C(=O)O1 (stereo not given)	-19.6%
Nc1nc(-c2ccc([N+](=O)[O-])cc2)cc(-c2cc(-c3ccc([N+](=O)[O-])cc3)nc(N)n2)n1	14.7%
CCCCCCCC/C=C/CCCCCC1CCCC(C)N1 (stereo not given)	3.65%
CCOC(=O)c1cnc2ccc(OC)cc2c1	-76.6%
N#CCCC1C(C#N)C2CC1C1C3C=CC(C3)C21 (stereo not given)	28.5%
CC1=CC[C@](C)(O)[C@@]2(C)CC[C@H]3C(=C(C)C)C(=O)C[C@]3(C)C[C@H]12	33.4%
COC(=O)C(C#N)C1NC(=O)c2ccccc21 (stereo not given)	1.45%
Cc1ccc(S(=O)(=O)OC(c2ccc(Cl)cc2Cl)C2OC(=O)c3ccccc32)cc1 (stereo not given)	24.7%
COc1c(C)c2nc3ccccc3[nH]c2c2c(=O)ccnc12	14.8%
N#CCCC(C(=O)O)C(=O)CN1C(=O)c2ccccc2C1=O (stereo not given)	-7.75%
O=C1OCC(O)C(O)C(O)C(O)C1O (stereo not given)	21.1%
CCCCNC(=O)C1C(=O)N(CCCC)C(=O)/C1=N\N (stereo not given)	56.3%
CCO/C(C)=N/n1c(C)nc2[nH]ncc2c1=O	-6.45%

Structure (SMILES)	growth inhibition
CCCCC(CC)CCC(O)CC(C)C (stereo not given)	10.8%
CCCCCCCCCCCCOC(=S)CCl	-18.9%
O=C1CCCC(=O)N1CCCO	-91%
COc1cc(C(=O)C/C(CCC(=O)Nc2ccccc2[N+](=O)[O-])=N\NC(=O)C(N)=O)ccc1O	5.9%
COc1ccc(/C=C2/CSCC3=C2NC(=S)NC3c2ccc(OC)c(OC)c2OC)c(OC)c1OC (stereo not given)	34.6%
COc1c2occc2c(N)c2ccc(=O)oc12	-14.5%
CC(C)C(O)(C(=O)OCC1=CC[N+]2(C)CCC(O)C12)C(C)O (stereo not given)	-21.4%
O=C(CC(c1ccccc1)C1CCCN(c2ccccc2)S1(=O)=O)c1ccccc1 (stereo not given)	16.9%
CCCCN(C)CC(C)O (stereo not given)	-24.3%
Cc1cccc(CBr)c1-c1c(C)cccc1CBr	-31.1%
O=C(NC1CCCCC1)Oc1ccc[nH]c1=O	-26.9%
Nc1cccc2c1C(=O)OC2=O	-5.7%
Cc1ccc(C(=O)NC(C)C)cc1N=NN(C)C	9.7%
CCC1CC2CCC(c3cc4c(cc3OC)N(C)C3C(O)(C(=O)OC)C(OC(C)=O)C5(CC)C=CCN6CCC43C65)c3[nH]c4ccccc4c3CCN(C1)C2 (stereo not given)	-1%
CC1(C)N=C(C(N)=O)c2ncn(CCCO)c2N1	23.2%
O=C1CC2CCCCC2CC1c1ccc(OCc2ccccc2)c(OCc2ccccc2)c1 (stereo not given)	9.1%
OCC(CN1CCCCC1)(CN1CCCCC1)CN1CCCCC1	-7.05%
O=C1OC(c2ccc(Cl)cc2)=N/C1=C\c1c(Cl)cccc1Cl	11.9%
CCOC(=O)C(C#N)=C(CC)CC	-3.95%
O=[N+]([O-])C(C=C(n1nnc2ccccc21)n1nnc2ccccc21)=C(n1nnc2ccccc21)n1nnc2ccccc21	4.2%

From PubChem BioAssay (NCI)
